Screen size: about 320,000 compounds; about 2,100 (0.66%) were called active. About 53% were inconclusive and are not listed. This is one part of a sample in which actives are shown more often than they occur. Calls follow the shape of the dose curve; as a rule, active = well fitted inhibition curve with a large enough effect in the signal ratio, with a control signal flat (not every such curve was filed as active); inconclusive = small, poorly fitted or top-dose-only effect, or effect the other way, or a change in a side signal; inactive = flat fitted curve, though single readings scatter; the % refers to the signal ratio.
Potency is read from the fitted curve at half-maximal effect.

This assay in a line: qHTS Assay for Lipid Storage Modulators in Drosophila S3 Cells.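 As to cell number change: cells counted by Cell Tracker Red CMTPX staining in the red channel.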 As to lipid storage change, negative = inhibition: % is scaled to controls: 0 for no effect and ±100 for the full control effect. The settings on record: BODIPY lipid droplet fluorescence, 18-24 h, cells fed with added oleic acid; cell number change: measured here: cell count max response; series mostly up to 46.1 µM; lipid storage change, negative = inhibition: at the top concentration. Put shortly:
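Drosophila S3 cells got compounds at several concentrations plus oleic acid (400 uM solution). Laser-scanning cytometry with 488 nm excitation read lipid droplets at 500-530 nm and cells at 575-640 nm. Percent activity was relative to 20 uM Triacsin C.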
For orientation: Quantitative high-throughput screening tests each substance at several concentrations.
Consider `CCC(C(=O)N(C(C)C)C(C)C)c1ccccc1` (centres undefined), for which the result was inactive and the cell number change is 4.75%.
As to `CCC1CN(C(=O)N2CCC(C(=O)NCc3ccc(C)o3)CC2)c2ccccc2O1` (centres undefined), the outcome was inactive.
On to `CN1CCCN(C(=O)c2ccccc2Cl)CC1`, for which the “lipid storage change, negative = inhibition” value was -22.4% (inactive) and the cell number change was -6.61%.
For `N#CCCN1CCN(S(=O)(=O)c2ccc(S(=O)(=O)NC3CC3)cc2)CC1`, in that order: 23.6% (inactive) and 17.2%.
As for `COC(=O)C1=C(C)N(C)C(=O)NC1c1ccc(C)cc1` (centres undefined), the “lipid storage change, negative = inhibition” value is 3.69% (inactive) and the cell number change came out at -10.6%.
Take `CCOc1cc(-c2cc(-c3ccc(C)o3)nc(N)c2C#N)ccc1O`: the compound was classed as inactive and the cell number change was determined as -0.884%.
For `CC(C)c1nnc(NC(=O)c2ccc3ccccc3c2)s1`, in that order: “inactive” and -0.433%.
In the case of `O=C(NCCN1C(=O)S/C(=C\c2cccnc2)C1=O)c1ccc([N+](=O)[O-])s1`, the compound was called inactive and the cell number change was determined as 0.268%.
Regarding `O=C(O)c1ccc(N=Nc2c(O)[nH]c3ccc(Br)cc23)cc1`, the “lipid storage change, negative = inhibition” value was -23.1% (inactive) and the cell number change was 13.1%.
In the case of `O=C(CCN1CCCCCC1)Nc1cccc(F)c1`, the Potency was 25.9 µM (active) and the cell number change amounted to -13.4%.
Regarding `CCOC(=O)CCc1c(C)nc2cc(-c3ccc(F)cc3)[nH]n2c1=O`, the result was inactive and the cell number change is -12%.
With `O=C(Cc1ccccc1[N+](=O)[O-])NCCc1ccc(F)cc1`, the compound was classed as inactive and the cell number change was 16.5%.
Regarding `Cc1nnc(SCc2ccon2)n1-c1ccccc1`, the “lipid storage change, negative = inhibition” value was -0.985% (inactive) and the cell number change was -2.33%.
Take `CSc1ccccc1OCc1cc(C(=O)NCCN2CCCc3ccccc32)no1`: the result was inactive.
Consider `O=[N+]([O-])c1ccc(/C=N/N=C/c2ccc([N+](=O)[O-])o2)o1`, for which the “lipid storage change, negative = inhibition” value was 13.8% (inactive) and the cell number change was determined as 21.7%.
As for `O=C(O)CCCCN1C(=O)/C(=C\c2ccc(OCc3ccccc3)c(OCc3ccccc3)c2)SC1=S`, the “lipid storage change, negative = inhibition” value was -12.4% (inactive) and the cell number change was -10.9%.
As to `CC(=O)c1ccc(OC(C)C)c(CN2CCCCC2)c1`, the “lipid storage change, negative = inhibition” value is -11.4% (inactive) and the cell number change was -4.17%.
For `COc1ccccc1Nc1ccc([N+](=O)[O-])cn1`, in that order: 3.34% (inactive) and 25.6%.
On to `COc1ccc(C(=O)NCc2nnc(SCC(=O)Nc3cccc(C(F)(F)F)c3)o2)cc1OC`, for which the “lipid storage change, negative = inhibition” value was -16.5% (inactive) and the cell number change came out at 0.944%.
Take `CCOC(=O)CN1NC2(CCCCCCC2)NC1=S`: the “lipid storage change, negative = inhibition” value was 17% (inactive) and the cell number change is 26.5%.
For `Cc1cc(Cl)c(S(=O)(=O)NC(C(=O)O)c2ccccc2)cc1OCC(N)=O` (centres undefined), the outcome was inactive and the cell number change is 6.34%.
The matching figures for `COC(=O)c1ccc2nc(NC(=O)C(C)(C)C)sc2c1`: “inactive” and -18.4%.
The matching figures for `COc1ccc(/C=C2\CCc3ccccc3C2=O)cc1O`: “inactive” and -1.8%.
As for `O=C(Nc1cccnc1)c1ccc2c(c1)C(=O)N(CC1CCCO1)C2=O` (centres undefined), the “lipid storage change, negative = inhibition” value was -113% (inactive) and the cell number change is 5.85%.
Regarding `O=C(CSc1nnnn1-c1ccc2c(c1)OCCO2)N1CCN(C(=O)c2ccco2)CC1`, the result was inactive and the cell number change was -0.608%.
As for `CCc1cc(=O)oc2c3c(cc(OCC(=O)NCCC(=O)O)c12)OC(C)(C)CC3`, the “lipid storage change, negative = inhibition” value was 1.64% (inactive) and the cell number change is 4.77%.
The matching figures for `C=CCN(Cc1nc(-c2ccccc2)no1)C(=O)c1ccoc1C`: -4.28% (inactive) and 33.5%.
For `Cc1nc(-c2ccc(S(=O)(=O)Nc3cc(S(=O)(=O)N(C)C)ccc3C)s2)cs1`, in that order: 11.7% (inactive) and 1.19%.
Consider `CCOC(=O)c1c(-c2ccc(C)cc2)csc1NC(=O)/C(C#N)=C/c1ccc(O)c(OC)c1`, for which the Potency was 23.1 µM (active) and the cell number change is -27.7%.
In the case of `CC(NC(=O)NC(N)=O)(C(F)(F)F)C(F)(F)F`, the “lipid storage change, negative = inhibition” value was -6.44% (inactive) and the cell number change is 2.2%.
For `O=C(N/N=C/c1sc(N2CCOCC2)nc1-c1ccccc1)c1cccc(S(=O)(=O)N2CCCC2)c1`, in that order: 27.6% (inactive) and 111%.
The matching figures for `Cc1cccc(OCC(=O)NCc2cc(C)nc3ccccc23)c1`: 5.62% (inactive) and -5.05%.
As to `Cn1c(SCC(=O)N2CCc3ccccc3C2)nnc1-c1ccncc1`, the outcome was inactive and the cell number change was 6.69%.
For `Cc1ccc(S(=O)(=O)N2CCCOC2)cc1`, the Potency is 20.6 µM (active) and the cell number change turned out to be -23.3%.
On to `Cc1cc(NS(=O)(=O)c2ccc(NC(=O)COc3ccc(Br)cc3)cc2)nc(C)n1`, for which the Potency was 18.4 µM (active).
Consider `O=C(NCCc1ccc(Cl)cc1)c1ccc2c(c1)OCO2`, for which the “lipid storage change, negative = inhibition” value was -3.03% (inactive).
Consider `O=C1Nc2ccc(Br)cc2C1(O)Cc1ccncc1` (centres undefined), for which the “lipid storage change, negative = inhibition” value was 14.5% (inactive) and the cell number change was 16.8%.
For `Cc1nc2c(C(=O)NCc3cccs3)cnn2c(C)c1Cc1ccccc1`, in that order: 7.94% (inactive) and -10.7%.
For `Cc1nc(NC(=O)COC(=O)CCc2nc3ccccc3s2)c(Cl)cc1Cl`, in that order: -1.19% (inactive) and 8.53%.
Consider `COc1cc(NC(=O)COc2ccccc2Cl)ccc1NC(=O)c1cccs1`, for which the Potency was 4.61 µM (active).
In the case of `COc1ccc(CCN(C)C(=O)C(CCSC)NC(=O)c2ccco2)cc1OC` (centres undefined), the Potency was 2.31 µM (active) and the cell number change was -10.8%.
`CC(C)(/C=N/O)N(O)C=C1C=CC(=O)C=C1`: the “lipid storage change, negative = inhibition” value is 0.34% (inactive) and the cell number change came out at 1.11%.
Consider `COC(=O)c1sc(NC(=O)C2c3ccccc3Oc3ccccc32)c(C(=O)OC)c1C`, for which the “lipid storage change, negative = inhibition” value was -0.563% (inactive) and the cell number change is 5.22%.
The matching figures for `O=C(COc1ccccc1)NCC1CCCO1` (centres undefined): 0.414% (inactive) and -0.966%.
As to `O=C(Nc1ccc(F)cc1)C(c1ccccc1)N1CCN(C(=O)c2ccco2)CC1` (centres undefined), the call was inactive.
With `O=C(Nc1ccc(NC(=O)c2ccc(Cl)c(S(=O)(=O)N3CCOCC3)c2)cc1)c1ccccc1`, the “lipid storage change, negative = inhibition” value was 13.6% (inactive).
`COc1ccc(OC(=O)NCCc2ccccc2)cc1`: the “lipid storage change, negative = inhibition” value was 6.1% (inactive).
As to `CC(C)(C)NCC(O)COc1c(F)cc(Br)cc1F` (centres undefined), the Potency is 29.1 µM (active) and the cell number change was -21.9%.
Take `Cn1cccc1P(=O)(c1cccn1C)c1cccn1C`: the Potency was 5.17 µM (active) and the cell number change is -5%.
Turning to `CCc1ccccc1NC(=O)CN(c1ccc(OC)cc1OC)S(=O)(=O)c1ccccc1`, the Potency was 2.91 µM (active) and the cell number change was -14.4%.
In the case of `COC(=O)c1sccc1NS(=O)(=O)c1ccccc1[N+](=O)[O-]`, the compound was classed as inactive and the cell number change is -10.5%.

(Values after PubChem BioAssay AID2685 (National Center for Advancing Translational Sciences (NCATS), 2010).)
